Assay outcomes (PubChem)
The entries come from a sample that favours hits as a whole.
Ba CapD inh: Bacillus anthracis CapD inhibitors, primary screen, biochemical, fluorescence intensity; 0.23% of 140,000 active; z-score (test concentration not listed); purified CapD enzyme, fluorescence intensity read-out; hits give low values; CapD gamma-glutamyltranspeptidase (Bacillus anthracis Ames Ancestor); AID 492967, 2010; in the data active = z-score mostly below about -2.9, no sharp cut-off; inactive = mostly above about -1.9
* hit, by the source's call.

For Cc1ccc(C)n1-c1ccccc1C(=O)O the results were Ba CapD inh -1.
CCOC(=O)C1=C(CSc2nc(C)c(C)c(C)c2C#N)OC(N)=C(C#N)C1c1cccc(F)c1 (stereo unspecified) was read as Ba CapD inh -0.26.
`O=C(N=Nc1c(O)[nH]c2ccccc12)C(O)c1ccccc1` (stereo unspecified) gave Ba CapD inh -2.2.
Screening CC(C)N(CCCC(O)c1ccc(F)cc1)C(=O)c1cccs1 (stereo unspecified) returned Ba CapD inh -0.42.
`COc1ccc(C2CC(=O)Nc3c2c(-c2ccccc2)nn3-c2ccccc2)cc1` (stereo unspecified) gave Ba CapD inh -0.3.
Screening O=C(NCCCO)Nc1ccc2nc(-c3ccco3)c(-c3ccco3)nc2c1 returned Ba CapD inh -7.3*.
O=[N+]([O-])c1ccc(Oc2c(Cl)cccc2Cl)c(Cl)c1Oc1c(Cl)cccc1Cl was read as Ba CapD inh -0.05.
Screening C=CCSc1ncc2c(=S)[nH]c(=S)[nH]c2n1 returned Ba CapD inh -4.6*.
For Cc1ccc(/C=C2/SC(=S)N(CCC(=O)N3CCOCC3)C2=O)cc1 the results were Ba CapD inh -2.6*.
Screening COc1ccccc1N=C(NO)c1nonc1N returned Ba CapD inh 0.57.
CCOc1ccc(CCNC(=O)C2CC(=O)OC2c2ccc(OC)c(OC)c2)cc1 (stereo unspecified) was read as Ba CapD inh 0.89.
`COc1ccc(CCCOC(=O)N2CCN(c3ccccc3Cl)CC2)cc1` gave Ba CapD inh -0.32.
`O=C1NC(=O)N(c2ccccc2)C(=O)/C1=C/C=C/c1ccco1` gave Ba CapD inh -1.1.
OC1(c2ccc(Cl)cc2)CCN(Cc2cn[nH]c2-c2ccccc2)CC1 was read as Ba CapD inh -2.3*.
`CCN(CCN(C)C)C(=O)Cn1ncc2c1-c1ccccc1OC2` gave Ba CapD inh 0.48.
Cc1c(-c2csc(-c3ccno3)n2)sc2ccccc12 was read as Ba CapD inh -3.5*.
For CC(=O)N(C(C)=O)c1nc(-c2ccccc2)cn1/N=C/c1ccccc1 the results were Ba CapD inh -7.1*.
Screening Cc1ccc(/C=C2\N=C(c3ccc(C4=N/C(=C\c5ccc(C)o5)C(=O)O4)cc3)OC2=O)o1 returned Ba CapD inh -0.43.
Screening CC(=O)Nc1cccc2nc(C)sc12 returned Ba CapD inh -0.095.
For C/C(=N\O)c1ccc2c(c1)CCO2 the results were Ba CapD inh 0.46.
For Cc1cc(C)n(C(=O)c2cc(-c3ccc(C)o3)nc3ccccc23)n1 the results were Ba CapD inh -0.45.
`CCCN1C(=O)c2ccccc2C(C(=O)O)C1c1ccc(OC)cc1` (stereo unspecified) gave Ba CapD inh 0.45.
For O=C1NC(=O)C2C1Sc1[nH]c(=O)sc1C2c1ccco1 (stereo unspecified) the results were Ba CapD inh -4.1*.
CN(C(=O)C1CC1C(=O)O)C1CCN(Cc2c(F)cccc2Cl)C1 (stereo unspecified) was read as Ba CapD inh 0.23.
COc1cccc(NC(N)=S)c1 was read as Ba CapD inh 0.13.
`CC1=NN(c2ccc3c(S(=O)(=O)O)cc(S(=O)(=O)O)cc3c2)C(=O)C1` gave Ba CapD inh -6*.
COc1ccccc1N1CCN(c2ncnc3scc(-c4ccccc4)c23)CC1 was read as Ba CapD inh -0.61.
For NC(=O)c1ccccc1NC(=O)c1cccc(Br)c1 the results were Ba CapD inh 2.7.
For CCN(c1ccc(OC)cc1)S(=O)(=O)c1ccc2c(c1)CCCC(=O)N2 the results were Ba CapD inh 0.01.
For CCOc1cc(C(OC(C)=O)OC(C)=O)cc(Cl)c1OC(C)=O the results were Ba CapD inh 0.28.
CCOc1cc(C2Nc3ccc4ccccc4c3C3=C2C(=O)CC(C)(C)C3)ccc1OCc1ccc(Cl)cc1Cl (stereo unspecified) was read as Ba CapD inh 17.
For COc1ccc(N(C(=O)c2ccccc2)S(=O)(=O)c2ccc(Cl)cc2)cc1 the results were Ba CapD inh 0.46.
`CCOC(=O)C(C#N)C(c1ccc(F)cc1)C1CCOC(C)(C)C1` (stereo unspecified) gave Ba CapD inh 0.005.
Screening COc1cc(CN2CCN(CCOC(=O)N3CCN(c4cc(C(F)(F)F)ccn4)CC3)CC2)cc2c1OCO2 returned Ba CapD inh 86.
For FC(F)(F)c1ccc2nc(-c3ccccc3)c(-c3ccccc3)nc2c1 the results were Ba CapD inh -0.34.
For CCN(CC)c1ncc2c(=S)[nH]c(=S)[nH]c2n1 the results were Ba CapD inh -1.5.
`CC(=O)N(C(C)=O)c1cc(C(=O)O)ccc1Sc1ccc(Br)cc1` gave Ba CapD inh -11*.
Screening Cc1oc2c(c1C(=O)NCc1ccccc1)C(=O)c1ccccc1C2=O returned Ba CapD inh -0.05.
For CC1SC2(C(=O)Nc3ccccc32)N(c2cccc(F)c2)C1=O (stereo unspecified) the results were Ba CapD inh -0.25.
For COc1ccc(N(C(=O)c2ccncc2)S(=O)(=O)c2ccc(OC)c(OC)c2)cc1 the results were Ba CapD inh -5.6*.
`CC(=O)N1CCC(N(C(=O)CSCCNC(=O)C(c2ccccc2)c2ccccc2)C2CC2)CC1` gave Ba CapD inh -0.68.
`CS(=O)(=O)c1cc(C#N)c(N2CCN(C(=O)c3ccccc3C(F)(F)F)CC2)nc1-c1ccc(Cl)cc1` gave Ba CapD inh 2.1.
COc1cccc(C(=O)N(C)C2(c3ccccc3Cl)CCCCC2=O)c1OC (stereo unspecified) was read as Ba CapD inh -0.1.
`COc1ccc(NC(C)=O)c(C(=O)O)c1` gave Ba CapD inh 24.
`CCCCc1nnc(SCC(=O)Nc2ccccc2)n1CC` gave Ba CapD inh 0.3.
CCCc1nc2sc3c(N(CCC)CCC)ncnc3c2c2c1COC(C)(C)C2 was read as Ba CapD inh -0.065.
For O=C1N=c2ccccc2=C1N=Nc1c(O)[nH]c2ccccc12 the results were Ba CapD inh -0.04.
For O=C(CCSc1ccccc1)NCc1cccnc1 the results were Ba CapD inh -0.22.
For N#CC1=C(N)Oc2n[nH]c(-c3ccc4c(c3)OCO4)c2C1c1cccc(OC(=O)N2CCOCC2)c1 (stereo unspecified) the results were Ba CapD inh 1.1.
Screening O=C(O)c1cc(Nc2ccccc2C(=O)O)nc(Nc2ccccc2C(=O)O)n1 returned Ba CapD inh -5.1*.
COc1ccc(C2C(C(=O)Nc3ccccc3F)=C(C)NC3=C2C(=O)CC(c2ccccc2)C3)cc1 (stereo unspecified) was read as Ba CapD inh 35.
`CC(=O)Nc1cccc(F)c1C(=O)O` gave Ba CapD inh -0.13.
For O=C(Nc1ccc(O)cc1C(=O)O)c1cccc(N2C(=O)c3cccc4c([N+](=O)[O-])ccc(c34)C2=O)c1 the results were Ba CapD inh -2.1.
For COc1ccc(/C=C2/SC(=S)N(CCC(=O)N3CCN(C4=NC(=O)/C(=C\c5ccc(C)cc5)S4)CC3)C2=O)cc1 the results were Ba CapD inh -0.38.
Screening COc1ccc(OC)c2[nH]c(C(F)(F)F)nc12 returned Ba CapD inh 0.19.
O=C(CSc1nc2c(sc(=S)n2CC2CCCO2)c(=O)n1-c1ccc(F)cc1)Nc1nccs1 (stereo unspecified) was read as Ba CapD inh -0.62.
CCC(=O)Nc1ccc(-c2nc3ccccc3[nH]2)cc1 was read as Ba CapD inh 84.
O=C(Nc1ncnc2sc3c(c12)CCCC3)c1ccc(F)cc1 was read as Ba CapD inh 0.5.
Screening O=C1CSC(N=Nc2c(O)[nH]c3ccccc23)=N1 returned Ba CapD inh -4.1*.
`O=C(Nc1cccnc1)C1c2ccccc2C(=O)N2CCc3ccccc3C12` (stereo unspecified) gave Ba CapD inh -0.51.
`COc1ccc(C2NC(C(=O)O)Cc3c2[nH]c2ccccc32)c(OC)c1` (stereo unspecified) gave Ba CapD inh 1.8.
`O=C(Cc1ncn[nH]1)NCCc1ccccc1` gave Ba CapD inh -5.8*.
Screening CCOc1ccc(/C=C2/C(=O)N(C)C(=S)N2CC(=O)OC)c(OCC)c1 returned Ba CapD inh 0.29.
`CCC(Sc1nc2ccccc2s1)C(=O)O` (stereo unspecified) gave Ba CapD inh 0.87.
